# Screening data: PubChem BioAssay, National Center for Advancing Translational Sciences (NCATS)
# RE007 growth inh: less growth of the S. pombe RE007 Vpr strain; S. pombe RE007 Vpr strain, BacTiter-Glo ATP luminescence, 24 h; Potency, µM (series often up to 92.2 µM), most hits filed as inhibitors; 360,000 compounds, 0.21% hits; active = well fitted falling curve with a large enough effect; inconclusive = small, poorly fitted or top-dose-only effect; inactive = no such curve, though single readings can be large or run the other way; also: nearly all actives have a fitted effect of over 50% in size
#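 Fission yeast RE007 carrying one integrated HIV-1 vpr copy, seeded at OD 0.01 in PMG+AL medium with 23 nL pinned compound. Grown 24 h at 30 degrees; viability read by BacTiter-Glo luminescence after 5 min.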
# Shiga toxin inh: Shiga toxin inhibition | Vero cells, Shiga toxin protein synthesis inhibition reporter | inhibition, % at 38.7 µM | 290,000 compounds, 9.2% hits | AID 2315; in the data active = inhibition mostly above about 28%, no sharp cut-off; inactive = mostly below about 43%
# FBPA Giardia inh: Giardia lamblia aldolase inhibition. A8B2U2. 290,000 compounds, 0.71% hits. Potency, µM (top dose mostly 59.6 µM), hits mostly inhibitors. purified Giardia FBPA; also: nearly all actives have a fitted effect of over 55% in size
#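 40 nM FBPA preincubated 10 min at RT with compound (up to 57.5 uM final), then substrate plus GAPDH/TPI/NAD/arsenate coupling and diaphorase/resazurin added. Fluorescence read after 20 min at RT, 525/598 nm.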
# LmPK inhibitor: LmPK (Leishmania mexicana) enzyme inhibition; Q27686; purified LmPK, Kinase-Glo ATP luminescence, 1 h; Potency, µM (highest dose often 57.5 µM), hits mostly inhibitors; 290,000 compounds, 0.37% hits
# Target sequence (Q27686 whole entry, looked up): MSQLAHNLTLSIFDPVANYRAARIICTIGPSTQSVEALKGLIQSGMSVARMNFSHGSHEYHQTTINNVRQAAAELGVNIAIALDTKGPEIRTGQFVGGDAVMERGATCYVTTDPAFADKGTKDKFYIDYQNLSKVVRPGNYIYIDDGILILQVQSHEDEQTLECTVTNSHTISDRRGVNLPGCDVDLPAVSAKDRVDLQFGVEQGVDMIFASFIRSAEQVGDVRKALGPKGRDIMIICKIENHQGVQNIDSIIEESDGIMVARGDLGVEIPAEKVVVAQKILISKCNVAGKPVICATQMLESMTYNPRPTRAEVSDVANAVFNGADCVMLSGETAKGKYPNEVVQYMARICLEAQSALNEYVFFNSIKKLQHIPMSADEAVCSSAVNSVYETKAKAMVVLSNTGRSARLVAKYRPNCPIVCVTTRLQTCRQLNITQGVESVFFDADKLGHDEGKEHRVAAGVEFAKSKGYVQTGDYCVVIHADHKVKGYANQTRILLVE
#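 qHTS format; LmPK 0.1 nM; substrates PEP 0.5 mM and ADP 0.1 mM. One-hour room-temperature incubation, then coupled luciferase luminescence; 0.5 nM enzyme wells mark activation.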
# CHX counter: counter-screen hit for Shiga toxin inhibitors, cycloheximide. cell reporter, cycloheximide protein synthesis inhibition counterscreen. max response, %. 300,000 compounds, 12% hits. AID 2314; in the data active = max response mostly above about 13%, no sharp cut-off; inactive = mostly below about 14%; also: read at 38.3 µM for the half of the compounds with a filed dose
# TbPYK inhibitor: blocks Trypanosoma brucei pyruvate kinase. TbPYK enzyme, Kinase-Glo Plus ATP luminescence, 45 min. Potency, µM (titrated, usually from 76.8 µM), most hits filed as inhibitors. Q57TT1. 410,000 compounds, 0.12% hits; also: nearly all actives have a fitted effect of over 50% in size
#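 Assay buffer: 50 mM TEA pH 7.2, 100 mM KCl, 10 mM MgCl2, 0.05% BSA, 0.01% Tween-20. Pyruvate kinase from T. brucei plus substrate met compound, then ADP (130 uM final). Luminescence was read post 45 min RT.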
# Numbers stand for hits; . = inactive; ? = inconclusive; / = not tested or not shown; + = active, no number. This is one part of a sample in which hits are shown more often than they occur. Unless noted, calls follow the shape of the dose curve; as a rule, active = well fitted curve in the direction sought with a large enough effect; inconclusive = small, poorly fitted or top-dose-only effect, or another doubt; inactive = no such curve, though single readings can be large; an effect the other way counts as inactive or inconclusive.
SMILES,RE007 growth inh,Shiga toxin inh,FBPA Giardia inh,LmPK inhibitor,CHX counter,TbPYK inhibitor
CC(=O)C1=C(c2ccc(Br)cc2)C(=O)c2ccccc2C1=O,?,.,0.281µM,.,.,.
COc1ccc(CN(Cc2ccco2)c2cnc(S(C)(=O)=O)nc2C(=O)Nc2ccc(C)c(Cl)c2)cc1,/,/,/,/,/,.
CCOc1ccc(N(C(=O)c2ccccc2Cl)C2=NC(C)(C)CS2)cc1,.,66,.,.,28,.
O=C(CSc1nccn1Cc1ccccc1)Nc1nccs1,.,+,.,.,37,.
CCSc1nnc(NC(=O)c2csc3c2CCC(C)C3)s1 (centres undefined),.,.,.,.,.,.
CCOC(=O)c1cc(C#N)c(SCC(N)=O)[nH]c1=O,.,.,.,.,.,.
Cc1ccc(NC(=O)Nc2ccc3c(c2)CCC3)cc1C,.,.,/,.,.,.
FC(F)(F)c1ccccc1-n1c(CN2CCCCC2)n[nH]c1=S,.,.,.,.,.,?
Cc1ccccc1NC(=O)Nc1ccc2c(c1)OCO2,.,77,.,.,44,.
COc1ccc(NC(=O)c2cc3ccccc3cc2OC)cc1,.,.,.,.,29,.
COc1cccc2sc3ccc(C#CC4(N)CCCCC4)cc3c(=O)c12,.,64,.,.,32,.
O=C(Cc1ccccc1)c1nc2ccccc2s1,?,131,.,.,74,.
O=C(Nc1ncccc1O)C1CCN(S(=O)(=O)c2ccc3ccccc3c2)CC1,.,/,/,/,/,.
C/C(N)=C(/C#N)C(=O)CSc1nnc(Nc2ccccc2)s1,.,138.9,.,.,41.9,.
CSc1nsc(SCC(=O)Nc2ccccn2)n1,.,42,.,.,23,.
Cc1ccc(Nc2nc(N)c3ccccc3n2)cc1C,.,36.7,?,.,20.3,.
COc1ccc(NS(=O)(=O)c2cccc(C(=O)N/N=C/c3c(F)c(F)c(F)c(F)c3F)c2)cc1,.,/,/,/,/,.
O=c1cc(-c2ccc(F)cc2)[nH][nH]1,.,.,.,.,.,.
Cc1ccc(-c2cc(C(=O)N3CCc4ccccc4C3)[nH]n2)cc1C,.,.,.,.,.,.
COc1ccccc1-c1cc2nc(C)c(CCC(=O)NCCc3ccc(SC)cc3)c(C)n2n1,/,/,/,/,/,.
NNC(=O)COc1ccc(F)cc1,.,.,.,.,.,.
O=C(Nc1cccc(Cl)c1)c1nc[nH]c1C(=O)N1CCc2ccccc2C1,.,/,/,/,/,.
O=C(NC1CCCC1)c1cc(-c2ccc(F)cc2)on1,.,96,.,.,46,.
CCn1ncc(/C=N\NC(=O)c2csc3ccccc23)c1C,.,53,.,.,.,.
CCN(Cc1ccccc1)c1ccccc1,.,/,/,/,/,.
SMILES,RE007 growth inh,Shiga toxin inh,FBPA Giardia inh,LmPK inhibitor,CHX counter,TbPYK inhibitor
O=C(NN=C1CCCC1)c1ccn[nH]1,.,104.3,.,.,56.0,.
CN1CCc2c(sc(NC(=O)c3ccc(S(=O)(=O)N4CCCC4)cc3)c2C(N)=O)C1,.,.,/,.,.,.
Clc1ccccc1COc1ccccc1-c1nnco1,.,.,.,.,.,.
OCCN1CCN(Cc2cc(Cl)c3cccnc3c2O)CC1,.,.,?,.,.,.
CCOC(=O)c1c(NC(=O)CSc2cn(CCNC(=O)c3ccc(OC)c(OC)c3)c3ccccc23)sc2c1CCC2,/,/,/,/,/,.
C/C(=N/NC(=O)c1ccco1)c1cccc(NC(=O)c2ccc(C)o2)c1,.,121.8,.,.,41.1,.
COCCCN1C(=O)c2ccc(C(=O)Nc3cccc(OC)c3)cc2C1=O,.,53,.,.,37,.
CCCCOc1ccc(-c2nnn(C(C)C(=O)OCC)n2)cc1 (centres undefined),.,.,.,.,.,.
Cc1cc(N/C=C/C(=O)c2cccs2)ccc1F,.,97,.,?,29,.
COCc1nc2oc3ccccc3c(=O)c2cc1C(=O)OC,.,46,.,.,12,.
O=C(NCCOc1ccccc1Cl)C(=O)NCCOc1ccccc1Cl,.,.,.,.,.,.
CCC(CC)C(=O)Nc1cccc(/C(C)=N\NC(=O)c2ccc(C)s2)c1,.,.,.,.,14.1,.
